Laboratory results taken from PubChem BioAssay (NCATS).
Values without a mark were called inactive. Inconclusive results are not listed. Calls of active or inactive are those of the source. Calls come from the whole dose curve; as a rule, active = well fitted curve in the direction sought with a large enough effect; inconclusive = small, poorly fitted or top-dose-only effect, or another doubt; inactive = no such curve, though single readings can be large; an effect the other way counts as inactive or inconclusive.

target: Luciferin 4-monooxygenase (Photinus pyralis) (UniProt P08659); experiment: Primary firefly luciferase (FLuc) qHTS assay for identification of artifact compounds. (AID 1845220); details: purified firefly luciferase, luminescence, 5 min; series mostly up to 54.1 µM; activity change, negative = inhibition: at the top concentration; note: nearly all actives have a fitted effect of over 60% in size;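 for activity change, negative = inhibition: plate controls were DMSO vehicle for no effect and no enzyme for full effect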
Procedure, shortened: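 Titrated compounds were incubated 15 min at RT, protected from light, with luciferin and ATP at 10 uM; reaction started with 10 nM FLuc, luminescence imaged at 5 min, and concentration-response fitted by Hill equation.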

Row | SMILES | activity change, negative = inhibition | outcome
1 | O=C(NCCCCN1CCN(c2cccc(Cl)c2Cl)CC1)c1cc2ccccc2s1 | -1.14% | –
2 | O=C(NCc1nc2ccccc2c(=O)n1-c1ccc(F)cc1)Nc1ccc(Cl)c(C(F)(F)F)c1 | -12.7% | –
3 | CC/C=C\CC1C(=O)C=CC1(CCCCC1CCC(=O)O1)OC(C)=O (stereo not drawn) | 2.55% | –
4 | C=C1C(=O)O[C@@H]2[C@H]1CC(=O)[C@H](C)[C@@](O)(C(=O)/C=C/C)[C@H]2OC(=O)C(C)CC (stereo partly drawn) | – | inactive
5 | CC(C)CCNC(=O)c1ccc2c(c1)nc(Nc1n[nH]c3ccc(-c4ccccc4OC(F)(F)F)cc13)n2C1CCC(O)CC1 (stereo not drawn) | – | inactive
6 | C=C1C(=O)O[C@@H]2C[C@H](C)C3=CC(=O)[C@H](O)[C@@]3(C)C[C@H]12 | – | inactive
7 | CCOC(=O)N1CCC(N2CCC[C@@H](NC(=O)c3ccccc3C)C2)CC1 | -0.142% | –
8 | C=C1C(=O)O[C@H]2C1CCC(C)=C1C(=O)C=C(C)[C@@]12O (stereo partly drawn) | -3.69% | –
9 | Cc1cc2sc(NC(=O)Cc3ccccc3)nc2cc1Cl | -14.7% | –
10 | C/C=C(/C)C(=O)OC1C=C2C3C(C)C(C)C(OC(=O)C(C)C(C)O)CC3(C)CCC2(C)C2(C)CC(OC(C)=O)C3C(C)(C)C(O)C(=O)CC3(C)C12 (stereo not drawn) | -1.61% [at 25.7 µM] | –
11 | C/C(=C\CCC(C)C1=CCC2(C)OC3=C(CC12)C(=O)C(O)CC3)CO (stereo not drawn) | -14.1% | –
12 | CC(=O)C1(C)CCC2C3C=C(C)C4=CC(=O)CCC4(C)C3CCC21C (stereo not drawn) | -4.14% | –
13 | O=C(N[C@@H]1CCCc2c1cnn2-c1ccc(F)cc1F)c1ccccn1 | -0.413% | –
14 | C=C1C(=O)O[C@H]2C[C@@H](C)[C@@H]3CCC(=O)[C@@]3(C)C[C@H]12 | -2.7% | –
15 | CN(C)c1ccnc2sc3c(=O)n(N4CCCCCC4)cnc3c12 | – | inactive
16 | CC(=O)NC(C(=O)O[C@H]1CCC(C)(C)[C@@H]2CC=C3C(=O)OCC3(O)[C@@]12C)C(C)C (stereo partly drawn) | – | inactive
17 | COc1cc(NC(=O)c2cccc(-n3cc(NC(=O)Nc4cccc(C)c4)cn3)c2)cc(OC)c1OC | 4.67% | –
18 | CCN1CCN(Cc2ccc(C(=O)Nc3ccc(C)c(Oc4ccc5c(c4)CC(=O)N5)c3)cc2C(F)(F)F)CC1 | 0.802% | –
19 | CNc1nc(NCc2ccc(NS(C)(=O)=O)cc2Cl)cc(-c2ccccn2)n1 | – | inactive
20 | CC(=O)OC1[C@H]2[C@@H](C[C@@H](C)[C@@H]3C=CC(=O)[C@@]13C)OC(=O)[C@@H]2C (stereo partly drawn) | – | inactive

Row | SMILES | activity change, negative = inhibition | outcome
21 | CCCCOc1ccc(S(=O)(=O)n2c(C)nc3ccccc32)cc1 | – | inactive [at 25.7 µM]
22 | O=C(N[C@H]1CCC[C@H](CO)C1)C1CCN(c2nc3cc(Cl)c(-c4ccc(Cl)cc4)cc3o2)CC1 | – | inactive
23 | Cc1ccc(NC(=O)N2CCN(c3nc(N)nc4sc(-c5cccnc5)nc34)CC2)cc1 | -2.65% | –
24 | C/C=C(\C)C(=O)O[C@H]1C=CC(=O)O[C@H]1/C=C/[C@@H](O)[C@H](C)O | – | inactive
25 | FC(F)(F)c1ccccc1-c1cc(C(F)(F)F)c2nc(C3=NOC4(CCCCC4)C3)[nH]c2c1 | -10.4% | –
26 | COc1ccc(-c2cnc3c(-c4cccc5ncccc45)cnn3c2)cc1 | -4.83% | –
27 | O=c1[nH]c2ccc(C#CCN3CCC(Cc4ccccc4)CC3)cc2[nH]1 | – | inactive
28 | CC1OC(OC2C(O)COC(O[C@@H]3[C@@H](O)[C@@H](O)[C@H](OC4C(OC(=O)[C@]56CCC(C)(C)CC5C5=CCC7[C@@]8(C)C[C@H](O)[C@H](OC9OC(CO)C(O)C(O)C9O)[C@@](C)(CO)C8[C@H](O)C[C@@]7(C)[C@]5(C)CC6)OCC(O)C4O)O[C@H]3C)C2O)C(O)C(O)C1O (stereo partly drawn) | -14.3% [at 11.6 µM] | –
29 | CO[C@@H]1[C@H](O)CCC2(CO2)[C@H]1[C@@]1(C)O[C@@H]1CC=C(C)C (stereo partly drawn) | – | inactive
30 | O=C(NCCN1CCN(c2cccc3c2OCCO3)CC1)c1ccc(F)cc1 | – | inactive
31 | CCCC(Nc1nc(-c2ccc(NC(=O)NCC)c(OC)c2)ncc1C)c1cccnc1 (stereo not drawn) | -10.1% | –
32 | O=C(N[C@H](Cc1cscn1)C(=O)N[C@@H](CC1CCCCC1)[C@@H](O)[C@@H](O)C1CC1)c1nc2ccccc2[nH]1 | -13% | –
33 | CC(C)=CCCC1(C)/C=C/C(OC(=O)C=C(C)C)C(C)(O)/C=C/C(=O)/C(CO)=C\C1 (stereo not drawn) | -8.65% [at 25.7 µM] | –
34 | C=CCCN1CCC2(CC1)CN(C(=O)c1c(F)cccc1F)c1ccc(Cl)cc12 | – | inactive
35 | O=C(Nc1ccn(Cc2ccc(O)cc2C(F)(F)F)n1)c1c(F)cccc1F | – | inactive
36 | COC(=O)c1ccnc(-c2cc(C(=O)Nc3ccc(C4(N)CC4)cc3)ccn2)c1 | -11.3% | –
37 | CCCC(=O)C1(c2ccccc2)CCN(C(=O)[C@@H](Cc2ccc(OC)cc2)NC(=O)[C@@H](N)Cc2cncn2C)CC1 | -15.5% | –
38 | COc1cc(O)c2c(c1)C1OC1C[C@H](O)[C@H](O)C(=O)/C=C\C[C@H](C)OC2=O (stereo partly drawn) | 1.12% | –
39 | Cc1ccc(-c2c(C(=O)CCl)n(CCCO)c3ncnc(N)c23)cc1 | – | inactive

test system: not listed separately; experiment: Primary fluorescence-based thiol-reactive (MSTI) qHTS assay for identification of artifact compounds. (AID 1845221); details: MSTI thiol-reactivity probe, 1 h; series mostly up to 53.8 µM; activity change, negative = thiol reactive: at the top concentration; note: nearly all actives have a fitted effect of over 65% in size; note: potency is the fitted concentration of half-maximal effect;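 for activity change, negative = thiol reactive: thiol-reactive compounds lower the probe fluorescence signal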
Procedure, shortened: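 qHTS titration of compound; 4 uM MSTI, PBS pH 7.4, 2% DMSO; 1 h RT, dark; fluorescence 525/598 nm; normalized to Acetyl-MSTI and MSTI; 4-parameter Hill fit.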

Row | SMILES | activity change, negative = thiol reactive | Potency
40 | O=C(NCCCCN1CCN(c2cccc(Cl)c2Cl)CC1)c1cc2ccccc2s1 | 149% | –
41 | O=C(NCc1nc2ccccc2c(=O)n1-c1ccc(F)cc1)Nc1ccc(Cl)c(C(F)(F)F)c1 | 105% | –
42 | CC/C=C\CC1C(=O)C=CC1(CCCCC1CCC(=O)O1)OC(C)=O (stereo not drawn) | -10.9% | –
43 | C=C1C(=O)O[C@@H]2[C@H]1CC(=O)[C@H](C)[C@@](O)(C(=O)/C=C/C)[C@H]2OC(=O)C(C)CC (stereo partly drawn) | 43.6% | –
44 | CC(C)CCNC(=O)c1ccc2c(c1)nc(Nc1n[nH]c3ccc(-c4ccccc4OC(F)(F)F)cc13)n2C1CCC(O)CC1 (stereo not drawn) | – | 5.32 µM (active)
45 | C=C1C(=O)O[C@@H]2C[C@H](C)C3=CC(=O)[C@H](O)[C@@]3(C)C[C@H]12 | – | 11.9 µM (active)
46 | CCOC(=O)N1CCC(N2CCC[C@@H](NC(=O)c3ccccc3C)C2)CC1 | -1.01% | –
47 | C=C1C(=O)O[C@H]2C1CCC(C)=C1C(=O)C=C(C)[C@@]12O (stereo partly drawn) | -4.38% | –
48 | Cc1cc2sc(NC(=O)Cc3ccccc3)nc2cc1Cl | 32.7% | –
49 | C/C=C(/C)C(=O)OC1C=C2C3C(C)C(C)C(OC(=O)C(C)C(C)O)CC3(C)CCC2(C)C2(C)CC(OC(C)=O)C3C(C)(C)C(O)C(=O)CC3(C)C12 (stereo not drawn) | 6.27% [at 25.6 µM] | –
50 | C/C(=C\CCC(C)C1=CCC2(C)OC3=C(CC12)C(=O)C(O)CC3)CO (stereo not drawn) | 6.88% | –
51 | CC(=O)C1(C)CCC2C3C=C(C)C4=CC(=O)CCC4(C)C3CCC21C (stereo not drawn) | 98.6% | –
52 | O=C(N[C@@H]1CCCc2c1cnn2-c1ccc(F)cc1F)c1ccccn1 | 69.5% | –
53 | C=C1C(=O)O[C@H]2C[C@@H](C)[C@@H]3CCC(=O)[C@@]3(C)C[C@H]12 | 30.4% | –
54 | CN(C)c1ccnc2sc3c(=O)n(N4CCCCCC4)cnc3c12 | 32.4% | –
55 | CC(=O)NC(C(=O)O[C@H]1CCC(C)(C)[C@@H]2CC=C3C(=O)OCC3(O)[C@@]12C)C(C)C (stereo partly drawn) | 0.0571% | –
56 | COc1cc(NC(=O)c2cccc(-n3cc(NC(=O)Nc4cccc(C)c4)cn3)c2)cc(OC)c1OC | 105% | –
57 | CCN1CCN(Cc2ccc(C(=O)Nc3ccc(C)c(Oc4ccc5c(c4)CC(=O)N5)c3)cc2C(F)(F)F)CC1 | -15.7% | –
58 | CNc1nc(NCc2ccc(NS(C)(=O)=O)cc2Cl)cc(-c2ccccn2)n1 | 130% | –
59 | CC(=O)OC1[C@H]2[C@@H](C[C@@H](C)[C@@H]3C=CC(=O)[C@@]13C)OC(=O)[C@@H]2C (stereo partly drawn) | – | 23.8 µM (active)

Row | SMILES | activity change, negative = thiol reactive | Potency
60 | CCCCOc1ccc(S(=O)(=O)n2c(C)nc3ccccc32)cc1 | 0.0416% [at 25.6 µM] | –
61 | O=C(N[C@H]1CCC[C@H](CO)C1)C1CCN(c2nc3cc(Cl)c(-c4ccc(Cl)cc4)cc3o2)CC1 | 71.4% | –
62 | Cc1ccc(NC(=O)N2CCN(c3nc(N)nc4sc(-c5cccnc5)nc34)CC2)cc1 | 193% | –
63 | C/C=C(\C)C(=O)O[C@H]1C=CC(=O)O[C@H]1/C=C/[C@@H](O)[C@H](C)O | 6.31% | –
64 | FC(F)(F)c1ccccc1-c1cc(C(F)(F)F)c2nc(C3=NOC4(CCCCC4)C3)[nH]c2c1 | 91.6% | –
65 | COc1ccc(-c2cnc3c(-c4cccc5ncccc45)cnn3c2)cc1 | -2.06% | –
66 | O=c1[nH]c2ccc(C#CCN3CCC(Cc4ccccc4)CC3)cc2[nH]1 | 77.9% | –
67 | CC1OC(OC2C(O)COC(O[C@@H]3[C@@H](O)[C@@H](O)[C@H](OC4C(OC(=O)[C@]56CCC(C)(C)CC5C5=CCC7[C@@]8(C)C[C@H](O)[C@H](OC9OC(CO)C(O)C(O)C9O)[C@@](C)(CO)C8[C@H](O)C[C@@]7(C)[C@]5(C)CC6)OCC(O)C4O)O[C@H]3C)C2O)C(O)C(O)C1O (stereo partly drawn) | 417% [at 11.5 µM] | –
68 | CO[C@@H]1[C@H](O)CCC2(CO2)[C@H]1[C@@]1(C)O[C@@H]1CC=C(C)C (stereo partly drawn) | -12.8% | –
69 | O=C(NCCN1CCN(c2cccc3c2OCCO3)CC1)c1ccc(F)cc1 | -14.7% | –
70 | CCCC(Nc1nc(-c2ccc(NC(=O)NCC)c(OC)c2)ncc1C)c1cccnc1 (stereo not drawn) | 7.03% | –
71 | O=C(N[C@H](Cc1cscn1)C(=O)N[C@@H](CC1CCCCC1)[C@@H](O)[C@@H](O)C1CC1)c1nc2ccccc2[nH]1 | 29.7% | –
72 | CC(C)=CCCC1(C)/C=C/C(OC(=O)C=C(C)C)C(C)(O)/C=C/C(=O)/C(CO)=C\C1 (stereo not drawn) | -3.58% [at 25.6 µM] | –
73 | C=CCCN1CCC2(CC1)CN(C(=O)c1c(F)cccc1F)c1ccc(Cl)cc12 | 86.8% | –
74 | O=C(Nc1ccn(Cc2ccc(O)cc2C(F)(F)F)n1)c1c(F)cccc1F | 62.3% | –
75 | COC(=O)c1ccnc(-c2cc(C(=O)Nc3ccc(C4(N)CC4)cc3)ccn2)c1 | 63.3% | –
76 | CCCC(=O)C1(c2ccccc2)CCN(C(=O)[C@@H](Cc2ccc(OC)cc2)NC(=O)[C@@H](N)Cc2cncn2C)CC1 | -25.3% | –
77 | COc1cc(O)c2c(c1)C1OC1C[C@H](O)[C@H](O)C(=O)/C=C\C[C@H](C)OC2=O (stereo partly drawn) | 32.1% | –
78 | Cc1ccc(-c2c(C(=O)CCl)n(CCCO)c3ncnc(N)c23)cc1 | 14.6% | –
